# The supplement of paper PMC5407854, “Inhibitor of ppGalNAc-T3-mediated O-glycosylation blocks cancer cell invasiveness and lowers FGF23 levels” (eLife, 2017)
# Over roughly 1,700 compounds, “T2 sensor activation Q score (MG/GFP ratio z-score vs DMSO controls)” has its median near 0.3; the highest 2% begin near 1.9. Shown is part of a subset that was picked to be rich in the highest values.
# Tested on: ppGalNAc-T2 sensor
# Experiment: T2 sensor activation Q score (MG/GFP ratio z-score vs DMSO controls) (SD units); higher = more sensor activation (inhibition of ppGalNAc-T2 glycosylation)
# Conditions: HEK293 sensor cells; 10 µM; 6 h
# Protocol: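 Cells were treated with compound at 10 uM for 6 h, then MG/GFP ratio was read by flow cytometry (10,000 cells per well, duplicate wells). Q = (R - R_neg)/SD_neg relative to DMSO vehicle controls; the signal rises when the glycosyltransferase is inhibited.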
row,Structure (SMILES),T2 sensor activation Q score
1,COc1cc2c(cc1O)C[C@H]1c3c(cc(O)c(OC)c3-2)CCN1C,0.75
2,O=C1N[C@H]2[C@H](O)[C@H](O)[C@@H](O)[C@H](O)[C@@H]2c2cc3c(c(O)c21)OCO3,2.6
3,CN1CCC(c2c[nH]c3ccccc23)C1 (stereo not given),0.5
4,CN1CCN(c2nc(N)c(Br)c(Cl)n2)CC1,0.8
5,O=P(Oc1ccccc1)(Oc1ccccc1)c1ccccc1,-3.1
6,Cc1c(CCN)ccc2c1[nH]c1ccccc12,0.7
7,Cc1ccccc1-n1c(C=Cc2ccccn2)nc2ccccc2c1=O,-1
8,NCCCNCCSP(=O)(O)O,-0.45
9,CC(C)CC(NC=O)C(=O)O.COc1cc2c(cc1OC)C13CCN4CC5=CCOC6CC(=O)N2C1C6C5CC43 (stereo not given),1.3
10,CN1CCN(c2ccc([N+](=O)[O-])c3no[n+]([O-])c23)CC1,0.1
11,COc1ccc2c(c1O)[C@]13CCN(C)[C@H](C2)[C@@H]1CCC(=O)C3,-0.1
12,COC[C@H]1OC(=O)c2coc3c2[C@@]1(C)C1=C(C3=O)[C@@H]2CCC(=O)[C@@]2(C)C[C@H]1OC(C)=O,2.1
13,CCC(N)Cc1c[nH]c2ccccc12 (stereo not given),1.2
14,OCC1CN1C1CCCCC1 (stereo not given),2.1
15,O=C1/C(=C\c2ccccc2)C2OCC=C3CN4CCC56c7ccccc7N1C5C2C3CC46 (stereo not given),0.15
16,CC12CCC3C(CCC4Cc5[nH]c6ccccc6c5CC43C)C1CCC2O (stereo not given),0.65
17,COc1ccc(CCNC2(C#N)CCCCC2)cc1OC,-0.65
18,CC(Cc1ccccc1)NC(N)=O (stereo not given),1.8

row,Structure (SMILES),T2 sensor activation Q score
1,O=C1N(c2nncs2)CCN1[N+](=O)[O-],1.2
2,CC12CCC3C(CC=C4CC(O)CCC43C)C1C/C(=C\N1CCCC1)C2=O (stereo not given),0.15
3,CCCC(=O)N(C)C1=Nc2ccc(Cl)cc2C(c2ccccc2)=[N+]([O-])C1,0
4,Cc1ncc([N+](=O)[O-])n1CCOC(N)=O,-0.85
5,O=C1C[C@@H]2OCC=C3C[N+]4([O-])CC[C@]56c7ccccc7N1[C@H]5[C@H]2[C@H]3C[C@@H]64 (stereo not given in full),1.95
6,C=CCN1CCC23c4c5ccc(O)c4OC2C(=O)CCC3(O)C1C5 (stereo not given),2.2
7,C=Cc1cc(OC)c2c(c1)c(=O)oc1c2cc(OC)c2c(O)ccc(C3OC(C)C(O)C(C)(O)C3O)c21 (stereo not given),-0.15
8,NN=C1C(Cl)=C(Cl)C(Cl)=C1Cl,-0.35
9,COc1ccc2c(c1)C13CCN(C)C(C2)C1CCC1(C3)OCCO1 (stereo not given),2
10,CC12CCC3c4ccc(OC(=O)N(CCCl)CCCl)cc4CCC3C1CCC2O (stereo not given),-0.35
11,O=C1CCC2(O)[C@@H]3Cc4ccc(O)c5c4[C@]2(CCN3Cc2ccoc2)C1O5 (stereo not given in full),0.3
12,CC1CC(C)OP(=O)(OCCC#N)O1 (stereo not given),0.35
13,CCC(C)c1cnc(CC(C)C)c(=O)n1O (stereo not given),-0.75
14,Cn1cnc([N+](=O)[O-])c1Sc1n[nH]c(N)n1,1.8
15,c1cc(C2N3CCCN2CC3)ccn1 (stereo not given),-0.3
16,Cc1c(C(=O)c2ccccc2)c2ccccc2n1C,1.75
17,Cn1cnc([N+](=O)[O-])c1N=C(N)N,2.2
